Assay results published in PubChem BioAssay (NCI).
This is part of a sample that, as a whole, favours compounds with a hit. Of some 83,000 tested, about 20% had one in any assay.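 Each cell line was grown in a 96-well plate and treated with one concentration of compound for 48 hours. Values below 10 were considered active.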 A number with no mark means an inactive call. Activity calls are given as the source filed them.

How the values were obtained:
Experiment in all cases: NCI-60 one-dose screen, 48 h (100 = growth as untreated, 0 = no growth, -100 = all killed)
Conditions in all cases: 10 µM unless noted
NCI-H23 lung = test system: NCI-H23 lung
NCI-H226 lung = test system: NCI-H226 lung
NCI-H322M lung = test system: NCI-H322M lung
HOP-62 NSCLC = test system: HOP-62 NSCLC
NCI-H460 lung = test system: NCI-H460 lung
HOP-92 NSCLC = test system: HOP-92 NSCLC
NCI-H522 lung = test system: NCI-H522 lung
A549/ATCC NSCLC = test system: A549/ATCC NSCLC
786-0 renal = test system: 786-0 renal
COLO 205 colon = test system: COLO 205 colon
DU-145 prostate = test system: DU-145 prostate
K-562 leukemia = test system: K-562 leukemia
MALME-3M melanoma = test system: MALME-3M melanoma
MDA-MB-231 breast = test system: MDA-MB-231 breast
RXF 393 renal = test system: RXF 393 renal
SF-268 CNS = test system: SF-268 CNS
SF-295 CNS = test system: SF-295 CNS
SF-539 CNS = test system: SF-539 CNS
UACC-257 melanoma = test system: UACC-257 melanoma
M14 melanoma = test system: M14 melanoma

Row | SMILES | growth (NCI-H23 lung) | growth (NCI-H226 lung) | growth (NCI-H322M lung) | growth (HOP-62 NSCLC) | growth (NCI-H460 lung) | growth (HOP-92 NSCLC) | growth (NCI-H522 lung) | growth (A549/ATCC NSCLC) | growth (786-0 renal) | growth (COLO 205 colon) | growth (DU-145 prostate) | growth (K-562 leukemia) | growth (MALME-3M melanoma) | growth (MDA-MB-231 breast) | growth (RXF 393 renal) | growth (SF-268 CNS) | growth (SF-295 CNS) | growth (SF-539 CNS) | growth (UACC-257 melanoma) | growth (M14 melanoma)
1 | CCOC(=O)CCN(C)C1=Nc2ccc(Cl)cc2C(c2ccccc2)=[N+]([O-])C1 | 101% | 104% | 98.4% | 96.6% | 106% | 98.6% | 70.9% | 100% | 117% | 129% | 106% | 96.8% | 101% | 97.9% | 105% | 99.6% | 102% | 107% | 105% | 113%
2 | C1CCC([PH+](C2CCCCC2)C2CCCCC2[PH+](C2CCCCC2)C2CCCCC2)CC1.O=C(C1[CH-]CCCC1)C1CCCC[N-]1.[Au] (stereo not given) | -35% (active) | -60.1% (active) | -48% (active) | -9.03% (active) | -49.6% (active) | -36.8% (active) | -22.4% (active) | -39.9% (active) | -77.2% (active) | -45% (active) | -38.7% (active) | 5.08% (active) | -66.3% (active) | -54.9% (active) | -95.2% (active) | -28.5% (active) | -46.8% (active) | -87.9% (active) | -45.6% (active) | -52.2% (active)
3 | CN1CC(CNC(=O)OCc2ccccc2)CC2c3cccc4c3c(cn4C)CC21 (stereo not given) | 71.6% | 78% | 82.9% | 35.2% | 40.4% | 29.5% | 60.5% | 45.5% | 42.8% | -72.5% (active) | 56.8% | 3.66% (active) | -16% (active) | 27.3% | 8.6% (active) | 59% | 25.8% | 28.6% | -60.4% (active) | -58% (active)
4 | CCOC(=O)[C@@H](C)C[C@H](Cc1ccccc1)NC(=O)c1csc([C@@H](C[C@H](C(C)C)N(C)C(=O)CNC(=O)[C@H]2CCCCN2C)OC(C)=O)n1 | 31.7% | 69.9% | 44.7% | 23.5% | 5.98% (active) | 47.5% | -12.8% (active) | 16.4% | 19.8% | -11.6% (active) | 9.26% (active) | 6.73% (active) | 76.1% | 14.5% | -13.8% (active) | 46.6% | 5.3% (active) | -8.42% (active) | 58.7% | -20.9% (active)
5 | C/C1=C/C(=O)O[C@@H]2C[C@@H](CC[C@H](C)/C=C\C=C\CC1)O[C@@](O)([C@@H]1CSC(=O)N1CO)C2 | 13.9% | 46.1% | 41.7% | -25.7% (active) | 26.9% | -82.5% (active) | -52.3% (active) | 20.3% | 6.79% (active) | -55.5% (active) | 22.9% | 22.2% | 14% | 13.7% | -35.4% (active) | -37.7% (active) | 13.5% | -3.61% (active) | 13.9% | 34.5%
6 | COc1cc(C=Nc2cc(Cl)cc(Cl)c2)ccc1N(CCCl)CCCl | 80.1% | 76.4% | 92.8% | 95.7% | 13.7% | 77.3% | -84.3% (active) | 91.9% | 107% | 76.9% | 98.2% | 84.6% | 74.9% | 65.5% | 82% | 93% | 80.8% | 89.3% | 100% | 92.2%
7 | CCCCCCCC[n+]1ccc2ccccc2c1 | 36.5% | 61.4% | 99.2% | 77.2% | 73.9% | 52% | 29.8% | 88.7% | 75.5% | 59% | 82.7% | 22.6% | 42.4% | 67% | 97.4% | 80.4% | 67% | 62.6% | 20% | 42.6%
8 | O=c1[nH]cc(N(CCCl)CCCl)c(=O)[nH]1 | 54.2% | 76.5% | 96.6% | 103% | 31.8% | 2.65% (active) | 53.8% | 77.5% | 44.9% | 81% | 52.4% | 83% | 62.5% | 95.2% | 68.6% | 52% | 49.6% | 46.2% | 62% | 73.5%
